Assay [1] is described as follows: small molecules captured by biotinylated probe aFSTL3 – biochemical, small-molecule microarray, fluorescence 635/667, stem cell growth factor project, primary screen (AID 1064).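 Also: measures binding of the biotinylated anti-FSTL3 antibody to printed compounds.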 As to conditions: higher = more signal.
Assay [2] is described as follows: binders from COS7 lysate, DM2A8 probe, primary screen, torsin A project, cell lysate, small-molecule microarray, fluorescence 635/667 (AID 1065). As to conditions: higher = more signal, COS7 lysate expressing mutant human TOR1A.
Assay [3] is described as follows: small molecules captured by biotinylated probe aFGF2 – biochemical, small-molecule microarray, fluorescence 635/667, stem cell growth factor project, primary screen (AID 1067).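 Also: measures binding of biotinylated aFGF2 protein to printed compounds on slides; z-score merges feature fluorescence and signal-to-noise across triplicate slides.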 To be noted: higher = more signal.
A short description of assay [4]: small molecules captured by biotinylated probe aFGF10 – biochemical, small-molecule microarray, fluorescence 635/667, stem cell growth factor project, primary screen (AID 1071).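 Also: score merges 667 nm spot intensity and signal to noise from triplicate slides.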 To be noted: higher = more signal.
Assay [5] concerns the target Neurogenic locus notch homolog protein 2 (Homo sapiens) (UniProt Q04721). As to the kind of experiment: small molecules binding Notch2 protein – biochemical, small-molecule microarray, 635 nm fluorescence, stem cell growth factors, primary screen (AID 1073). To be noted: higher = more signal.
The target in assay [6] is Pro-neuregulin-1, membrane-bound isoform (Homo sapiens) (UniProt Q02297). As to the kind of experiment: small molecules binding neuregulin-1 protein – biochemical, small-molecule microarray, fluorescence 635/667, psychiatric disease protein project, primary screen (AID 1075).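 Also: score combines 667 nm spot fluorescence with signal to noise.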 To be noted: NRG1 binding, 635 nm fluorescence, higher = more signal.
Assay [7] concerns Neuregulin-1 EGF-like domain. Description: small molecules binding NRG1 EGF domain – biochemical, small-molecule microarray, 635 nm fluorescence, primary screen (AID 1081).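 Also: binding of the protein to compounds printed on small-molecule microarray slides.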 To be noted: higher = more signal.
The nature of assay [8]: FRG1 expression reporter modulators in myotubes – cell-based, C2C12 myotubes, firefly/Renilla luciferase, luminescence, FRG1 inhibition for FSHD, primary screen (AID 1084). To be noted: FRG1 promoter luciferase, higher = more signal, called active from +8 up or from −8 down.
Assay [9] can be described thus: small molecules captured by biotinylated probe aFST – biochemical, small-molecule microarray, fluorescence 635/667, stem cell growth factor project, primary screen (AID 1086).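 Also: score merges 667 nm fluorescence with signal-to-noise of each printed compound spot.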 As to conditions: higher = more signal.
A short description of assay [10]: binders of probe aHhip on microarray, primary screen, stem cell growth factor project, biochemical, small-molecule microarray, fluorescence 635/667 (AID 1087).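 Also: score merges spot fluorescence at 667nm with spot signal to noise ratio.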 As to conditions: higher = more signal.

Activity calls are given as the source filed them.

Chain of Neurogenic locus notch homolog protein 2 (Homo sapiens) (Q04721 whole entry, looked up, canonical isoform): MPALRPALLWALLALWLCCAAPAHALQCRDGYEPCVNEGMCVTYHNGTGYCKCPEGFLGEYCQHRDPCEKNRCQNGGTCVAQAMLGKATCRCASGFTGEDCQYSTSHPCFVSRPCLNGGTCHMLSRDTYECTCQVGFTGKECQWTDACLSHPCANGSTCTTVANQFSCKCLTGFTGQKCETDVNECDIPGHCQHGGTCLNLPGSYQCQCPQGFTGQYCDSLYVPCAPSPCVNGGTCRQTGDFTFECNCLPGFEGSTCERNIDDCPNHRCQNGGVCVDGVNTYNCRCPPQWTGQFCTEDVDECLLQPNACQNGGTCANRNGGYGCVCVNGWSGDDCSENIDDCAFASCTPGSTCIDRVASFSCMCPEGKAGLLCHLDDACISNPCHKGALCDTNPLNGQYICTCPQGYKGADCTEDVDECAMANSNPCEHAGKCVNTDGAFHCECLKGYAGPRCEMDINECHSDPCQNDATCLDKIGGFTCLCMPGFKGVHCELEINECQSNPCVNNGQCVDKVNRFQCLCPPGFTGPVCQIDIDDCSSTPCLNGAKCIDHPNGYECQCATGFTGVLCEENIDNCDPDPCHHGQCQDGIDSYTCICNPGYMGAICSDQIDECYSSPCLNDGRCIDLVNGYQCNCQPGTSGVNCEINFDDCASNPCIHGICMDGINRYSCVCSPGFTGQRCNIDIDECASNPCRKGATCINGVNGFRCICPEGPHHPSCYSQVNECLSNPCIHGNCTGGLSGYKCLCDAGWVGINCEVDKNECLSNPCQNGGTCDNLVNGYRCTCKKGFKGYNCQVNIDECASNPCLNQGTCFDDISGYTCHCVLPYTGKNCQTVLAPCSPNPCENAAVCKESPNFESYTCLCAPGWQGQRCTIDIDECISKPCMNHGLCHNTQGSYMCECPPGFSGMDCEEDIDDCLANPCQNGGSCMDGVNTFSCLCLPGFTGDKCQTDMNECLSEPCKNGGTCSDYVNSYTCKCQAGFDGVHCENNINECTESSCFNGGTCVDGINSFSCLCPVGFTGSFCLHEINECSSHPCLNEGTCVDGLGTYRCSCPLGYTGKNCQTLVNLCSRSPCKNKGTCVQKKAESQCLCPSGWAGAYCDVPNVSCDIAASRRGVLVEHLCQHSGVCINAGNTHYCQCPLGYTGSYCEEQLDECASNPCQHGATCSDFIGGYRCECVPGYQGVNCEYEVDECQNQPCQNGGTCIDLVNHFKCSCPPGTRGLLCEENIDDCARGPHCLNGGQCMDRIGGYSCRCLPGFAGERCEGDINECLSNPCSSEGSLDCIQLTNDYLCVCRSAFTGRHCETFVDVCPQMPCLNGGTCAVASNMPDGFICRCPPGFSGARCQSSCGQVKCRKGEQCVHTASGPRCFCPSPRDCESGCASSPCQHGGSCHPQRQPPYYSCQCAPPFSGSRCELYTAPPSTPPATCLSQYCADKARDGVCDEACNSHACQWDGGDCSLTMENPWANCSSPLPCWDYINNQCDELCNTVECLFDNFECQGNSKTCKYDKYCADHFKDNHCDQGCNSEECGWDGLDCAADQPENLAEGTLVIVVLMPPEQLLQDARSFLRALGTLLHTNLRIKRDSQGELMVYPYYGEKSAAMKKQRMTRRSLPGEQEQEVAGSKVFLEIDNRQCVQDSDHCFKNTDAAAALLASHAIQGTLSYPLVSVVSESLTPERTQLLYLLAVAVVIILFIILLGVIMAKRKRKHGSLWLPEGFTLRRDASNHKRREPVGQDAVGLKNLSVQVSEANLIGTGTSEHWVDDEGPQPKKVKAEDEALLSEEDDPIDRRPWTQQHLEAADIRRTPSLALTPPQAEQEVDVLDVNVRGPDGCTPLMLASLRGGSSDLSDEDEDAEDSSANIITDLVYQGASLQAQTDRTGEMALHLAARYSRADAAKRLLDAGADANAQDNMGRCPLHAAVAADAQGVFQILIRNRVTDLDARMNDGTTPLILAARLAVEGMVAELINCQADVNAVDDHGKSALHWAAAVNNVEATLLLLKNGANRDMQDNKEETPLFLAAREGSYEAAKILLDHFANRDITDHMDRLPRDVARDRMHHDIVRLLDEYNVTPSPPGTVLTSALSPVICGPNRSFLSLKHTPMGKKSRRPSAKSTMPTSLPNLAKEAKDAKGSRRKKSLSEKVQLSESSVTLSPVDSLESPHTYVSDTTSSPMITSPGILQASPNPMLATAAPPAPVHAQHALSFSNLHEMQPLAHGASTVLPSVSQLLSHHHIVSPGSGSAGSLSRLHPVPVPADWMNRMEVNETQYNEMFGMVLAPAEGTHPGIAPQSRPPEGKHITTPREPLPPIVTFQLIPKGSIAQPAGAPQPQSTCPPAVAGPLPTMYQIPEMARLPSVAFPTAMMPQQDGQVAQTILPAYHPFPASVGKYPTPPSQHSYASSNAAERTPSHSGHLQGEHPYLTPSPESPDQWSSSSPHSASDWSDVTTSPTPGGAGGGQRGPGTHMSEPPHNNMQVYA
Chain of Pro-neuregulin-1, membrane-bound isoform (Homo sapiens) (Q02297 whole entry, looked up, the tested form may be a part, canonical isoform): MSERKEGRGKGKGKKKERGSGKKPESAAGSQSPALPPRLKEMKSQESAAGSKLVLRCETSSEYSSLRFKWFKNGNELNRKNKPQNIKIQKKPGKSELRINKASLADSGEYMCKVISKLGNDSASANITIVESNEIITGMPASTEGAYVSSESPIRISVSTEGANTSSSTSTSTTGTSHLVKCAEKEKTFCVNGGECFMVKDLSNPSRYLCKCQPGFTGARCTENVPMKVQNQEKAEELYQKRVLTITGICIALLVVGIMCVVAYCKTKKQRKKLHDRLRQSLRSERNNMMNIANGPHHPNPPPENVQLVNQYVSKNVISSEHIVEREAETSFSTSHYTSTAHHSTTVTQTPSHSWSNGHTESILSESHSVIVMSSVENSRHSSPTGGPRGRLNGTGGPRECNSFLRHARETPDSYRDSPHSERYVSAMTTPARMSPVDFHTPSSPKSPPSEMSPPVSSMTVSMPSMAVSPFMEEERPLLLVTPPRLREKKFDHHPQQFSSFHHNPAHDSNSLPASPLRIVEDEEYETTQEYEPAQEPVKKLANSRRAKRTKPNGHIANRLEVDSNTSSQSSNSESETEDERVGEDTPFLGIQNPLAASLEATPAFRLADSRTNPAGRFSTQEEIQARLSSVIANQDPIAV

On to `CCN1C(=O)[C@H]2[C@H]3[C@H](O)[C@H](O)CC(=NO[C@@H](C)c4cc(-c5c(C)cc(C)cc5C)no4)[C@@H]3CC[C@H]2C1=O`, for which the composite z-score in [1] is -0.558; in [2] it was 1.13; in assay [3] it was -0.0243; in assay [4], 0.624; in assay [5] it was 0.817; in [6], 1.08. For the same compound, the composite z-score was 1.04 in assay [7], 0.544 in [9] and -0.225 in assay [10]. Also, the z-score in assay [8] is 0.998 (inactive).

`CC(C)C(=O)N[C@H]1CCCN1C(=O)C=Cc1ccccc1`: the composite z-score in [1] is -0.174; in assay [2], 0.253; in [3], -0.0212; in [4], 0.803; in assay [5] it was 0.74; in assay [6] it was -0.219. The composite z-score was 0.72 in assay [7], 0.214 in [9] and -0.0319 in assay [10]. Besides, the z-score in assay [8] was -0.302 (inactive).

Turning to `CCOC(=O)CCN1C(=O)[C@H]2[C@H]3[C@H](O)[C@H](O)CC(=NNC(=O)OCc4ccccc4)[C@H]3CC[C@H]2C1=O`, the composite z-score in [1] is -0.594; in [2], 1.05; in [3], -0.133; in [4] it was -0.884; in assay [5], -0.871; in [6], -1.03. The composite z-score is -1.43 in [7], 0.138 in assay [9] and -0.0632 in assay [10]. Further, the z-score in assay [8] is -0.695 (inactive).

For `O=C1CCCC=C1C(O)COCc1ccccc1` (stereo not given), the composite z-score was -0.356 in assay [1]; 0.217 in assay [2]; -0.214 in [3]; 0.225 in [4]; -0.263 in assay [5]; -0.179 in [6]. Also, the composite z-score is 0.332 in assay [7], -0.302 in [9] and -0.194 in assay [10]. Further, in assay [8], the z-score was 0.91 (inactive).

As for `CCN1C(=O)[C@H]2[C@H]3[C@H](O)[C@H](O)CC(=NOCC(C)C)[C@H]3CC[C@H]2C1=O`, the composite z-score in [1] was -0.801; in [2] it was 0.328; in assay [3] it was -0.0977; in assay [4] it was 0.329; in [5], 0.351; in assay [6], -0.139. Moreover, the composite z-score was 0.124 in assay [7], 0.101 in [9] and -0.079 in [10]. Besides, the z-score in assay [8] is 0.268 (inactive).

As to `OC[C@H]1O[C@H](C#Cc2ccccc2)C=C[C@@H]1O`, the composite z-score was -0.406 in assay [1]; -0.437 in assay [2]; -0.0732 in assay [3]; 0.325 in assay [4]; 0.322 in assay [5]; 0.0659 in assay [6]. Further, the composite z-score in [7] amounted to 0.0463; in assay [9], 0.101; in [10], 0.107. In addition, the z-score in [8] was -0.999 (inactive).

Regarding `CCN1C(=O)[C@H]2[C@H]3[C@H](O)[C@H](O)CC(=NOCC[C@@H]4C=C[C@H](OC(C)=O)[C@@H](COC(C)=O)O4)[C@@H]3CC[C@H]2C1=O`, the composite z-score is -0.298 in assay [1]; 0.198 in assay [2]; -0.0085 in assay [3]; 0.547 in assay [4]; 0.522 in [5]; 0.0776 in assay [6]. The results for the composite z-score in assay [7], in [9] and in [10] were 0.314, 0.186 and 0.259, respectively. The z-score in assay [8] is 0.511 (inactive).

Take `CCOC(=O)[C@H](Cc1ccccc1)NC(=O)CCC1CC(OC(=O)NCc2ccc3c(c2)OCO3)CC2(CCCC(COC(=O)NCCOc3ccccc3)O2)O1` (stereo not given in full): the composite z-score in assay [1] was -0.288; in [2], 0.474; in assay [3] it was -0.051; in [4], 0.378; in assay [5], 0.896; in assay [6], 0.833. Also, the composite z-score in assay [7] is 1.08; in [9] it was 0.672; in assay [10], -0.0994. Moreover, in assay [8], the z-score was 1.17 (inactive).

For the compound `CO[C@H]1COC(=O)CC=C[C@@H](C)COC(=O)[C@H]2CCCN2C(=O)CC=C[C@H]1C`, the composite z-score in assay [1] was -0.867; in assay [2], 2.36; in [3], -0.147; in [4], -0.103; in assay [5], -0.315; in [6] it was -0.278. Also, the composite z-score in assay [7] was 1.06; in [9], 0.0653; in assay [10], 0.445. The z-score in assay [8] was -0.352 (inactive).

With `C[C@H]1C=CCC(=O)OC[C@H](C)C(=O)N2CCC[C@H]2C(=O)OC1`, the composite z-score in [1] was -0.815; in assay [2] it was 2.27; in assay [3], -0.291; in assay [4], -0.517; in [5], -0.594; in assay [6], -1.01. Moreover, the composite z-score in assay [7] is 1.32; in [9], 0.227; in [10], 0.107. For the same compound, in [8], the z-score is 0.263 (inactive).

Take `CC(=O)OC[C@H]1O[C@H](C#CCC2CCCCC2)C=C[C@@H]1OC(C)=O`: the composite z-score in assay [1] was -0.785; in assay [2], 0.547; in assay [3] it was -0.0739; in assay [4], 0.494; in assay [5], 0.207; in assay [6] it was 0.833. For the same compound, the composite z-score was 0.828 in [7], -0.0607 in [9] and -0.0618 in [10]. In addition, in assay [8], the z-score was 1.23 (inactive).

As to `O=C1C2=CC[C@H]3C(=O)N(C4CCCCC4)C(=O)[C@H]3[C@H]2[C@H](O)[C@@H]2O[C@H]12`, the composite z-score in assay [1] is -0.115; in assay [2], -2.14; in assay [3], -0.162; in assay [4] it was -0.179; in assay [5] it was -0.423; in assay [6], -0.0738. In addition, the figures for the composite z-score in assay [7], in [9] and in assay [10] were -0.515, -0.5 and -0.164, respectively. Further, in [8], the z-score was 11.5 (active).

The values above are taken from PubChem BioAssay.
